Source: PubChem BioAssay (NCI)
Compounds without any hit were thinned out: in the full panel of roughly 79,000, 15% have a hit. Unmarked numbers belong to inactive results. The source made the active and inactive calls. No stated cut-off is given here; in the data, active means growth inhibition above about 70%; inactive means the rest. Where a SMILES comes first, the peptide text is derived from it. [ ]: non-standard residue; d: D form. The star is where a group is joined. ξ: configuration not given here. X14 = COC1=CC(=O)N(C(=O)C(O*)C(C)C)C1Cc1ccccc1; ξNMe2Val = CC(C)C(C(=O)*)N(C)C; NMeV = CN[CH](C(=O)O)C(C)C

Key:
[1] = NCI Yeast Anticancer Drug Screen. Data for the rad50 strain (AID 155);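 further: 0% = growth of vehicle-only cultures of the same strain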; settings: S. cerevisiae rad50 strain growth inhibition; at 50.0 µM; stronger effect = higher value
Outline: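 Growth of the mutant yeast was measured after compound exposure and referenced to vehicle-treated cultures.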

[2] = NCI Yeast Anticancer Drug Screen. Data for the mec2-1 strain (AID 157); settings: S. cerevisiae mec2-1 strain, at 50.0 µM, stronger effect = higher value
Outline: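 Using mec2-1 yeast: add compound, measure growth, express inhibition versus vehicle-treated cultures.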

[3] = NCI Yeast Anticancer Drug Screen. Data for the sgs1 mgt1 strain (AID 161);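 further: 0% = growth of cultures given vehicle only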; settings: S. cerevisiae sgs1 mgt1 strain, at 50.0 µM, stronger effect = higher value
Outline: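 Yeast cells carrying a defined DNA-repair defect were exposed to test compounds. Growth inhibition was measured relative to vehicle-treated controls.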

[4] = NCI Yeast Anticancer Drug Screen. Data for the cln2 rad14 strain (AID 165);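 further: 0% = growth equal to vehicle treated cultures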; settings: S. cerevisiae cln2 rad14 strain, at 50.0 µM, stronger effect = higher value
Outline: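 Yeast strain cln2 rad14, bearing defects in cell cycle control and DNA repair, serves as the test system; values reflect growth inhibition compared with vehicle.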

[5] = NCI Yeast Anticancer Drug Screen. Data for the bub3 strain (AID 167); settings: S. cerevisiae bub3 mutant strain, at 50.0 µM, stronger effect = higher value
Outline: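 Whole-cell yeast assay. The mutant strain was incubated with compounds, and growth inhibition was determined by comparison with vehicle-treated cells.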

[6] = NCI Yeast Anticancer Drug Screen. Data for the mlh1 rad18 strain (AID 175); settings: S. cerevisiae mlh1 rad18 strain growth inhibition; at 50.0 µM; stronger effect = higher value
Outline: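 Steps: expose repair-defective yeast to compound; measure growth; express inhibition against vehicle-treated controls.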

SMILES | growth inhibition [1] | growth inhibition [2] | growth inhibition [3] | growth inhibition [4] | growth inhibition [5] | growth inhibition [6]
O=[As](O)(O)c1ccc(N=Nc2ccc([As](=O)(O)O)cc2)cc1 | -0.35% | 11.1% | -15.9% | 6.8% | -22.5% | -16.6%
CCOC(OC1=C(C#N)CCCC1)C(C)[Se]c1ccccc1 (centres undefined) | 63% | 25.2% | 54.2% | 41.9% | 50.4% | 34%
CC(C)(O)OC1COC(C2CS2)C1O (centres undefined) | 18.1% | 15.6% | 3.95% | 34.8% | 29.6% | -22.4%
CCN(CC)CCc1ccncc1 | 12.6% | 10.1% | 6.65% | 30% | -5.05% | 9.65%
COC(=O)[C@H]1[C@H]2CCOC1(c1cc(OC)c(OC)c(OC)c1)c1cc3c(cc1[C@H]2O)OCO3 | -5.55% | -63% | -21.6% | -14.3% | -38% | -0.6%
[C-]#[O+].[C-]#[O+].[C-]#[O+].[C-]#[O+].[Mo].c1ccc([As](CC[As](c2ccccc2)c2ccccc2)c2ccccc2)cc1 | 3.4% | -0.4% | -5.8% | -5.7% | 1.15% | 6.6%
CCOP(=S)(OCC)S/C(C(=O)NC)=C(/C)O | 64.2% | 22.9% | 35.4% | 65.1% | 55.5% | 79.7% (active)
Cc1ccc(SCC(CSCCO)OCn2cnc3c2NC(N)=NC32OCCO2)cc1 (centres undefined) | 6.15% | 2.3% | -37.2% | -7.4% | -12.3% | -56.9%
c1ccc(NC2CCN(C3(c4ccccc4)CCCCC3)CC2)cc1 | -17.9% | -6.8% | -6.85% | -45.6% | -1.75% | -8.1%
NC(Cc1ccc(Cl)cc1)c1nn[nH]n1 (centres undefined) | -5.5% | 1.25% | -4.1% | -22.4% | 1.2% | -7.7%
CC1(C)O[C@]2(C)CC[C@@H]1[C@@H](O)[C@@H]2N1CCCC1 | 1.75% | -8.6% | -6.75% | -33.4% | -6.75% | 0.15%
CCCCCCCCCCC(=O)O | 0.25% | -2.2% | 24.9% | -4.65% | -15.4% | 15.2%
O=S(=O)(c1ccccc1)N1CC1CI (centres undefined) | 3.45% | 2.7% | 13.9% | 10.6% | 7.9% | 1.75%
ClCCCN1CCN(c2ccccc2Cl)CC1 | 9.35% | -16.7% | 7.45% | 7.45% | 1.15% | -7.8%
O=C(Nc1ccccc1)c1ccc([As](c2ccc(C(=O)Nc3ccccc3)cc2)c2ccc(C(=O)Nc3ccccc3)cc2)cc1 | -8.9% | -7% | -4.85% | -23.9% | -19.2% | -33.5%
O=C(c1ccccc1)P(C(=O)c1ccccc1)C(=O)c1ccccc1 | 10.9% | -5.7% | 8.2% | -75.7% | -0.05% | -5.1%
CCC[As](=O)(O)c1ccc(Cl)cc1 | 88.5% (active) | 99.5% (active) | 99.2% (active) | 73.5% (active) | 94.7% (active) | 99.2% (active)
COc1ccc(N2CC=C(c3ccccc3)OP2(=O)N(CCCl)CCCl)cc1 (centres undefined) | -49.8% | -4.5% | -3.45% | 9.75% | 6.4% | -3.2%
c1ccc(-c2ccc[n+](CC[n+]3cccc(-c4ccccn4)c3)c2)nc1 | 0.3% | -9.4% | -25.4% | -11.4% | -0.1% | 8.45%
NCc1c[nH]c2ccccc12 | -25.1% | 4.8% | -22.7% | -12.8% | -16.5% | -9.7%

SMILES | growth inhibition [1] | growth inhibition [2] | growth inhibition [3] | growth inhibition [4] | growth inhibition [5] | growth inhibition [6]
O=[N+]([O-])c1cc(S(=O)(=O)O)cc([N+](=O)[O-])c1Cl | 8.35% | 7% | 2.85% | 50.5% | -17% | 24.8%
COC1=CC(=O)N(C(=O)C(OC(=O)C2CCCN2C(=O)C2CCCN2C(=O)C(C(C)C)N(C)C(=O)C(NC(=O)C(C(C)C)N(C)C)C(C)C)C(C)C)C1Cc1ccccc1 (centres undefined) (ξNMe2Val-V[NMeV]PP-X14; configuration not given here) | 16.9% | -21.4% | -4.25% | -7.6% | 28.9% | -32.6%
O=C1C(=C(O)c2ccccc2)C(=O)c2ccccc21 | -3% | 1.65% | 1.65% | -0.25% | -1.8% | 12.3%
CCOC(=O)C(N)C[S][Sn]([CH3])([CH3])[Cl] (centres undefined) | 19.1% | 21.8% | 20.6% | 18.2% | 21.7% | -26.6%
O=C/C=C/c1ccccc1.[Fe+2].[c-]1[c-][c-][cH-][c-]1.[c-]1[c-][c-][cH-][c-]1 | 4.65% | -48.2% | 1.65% | 7.85% | 11.4% | 0.4%
CCOC(OCC)c1ccc2c(c1)OCO2 | 5.65% | -5.75% | 13.2% | 4.7% | -0.05% | 11.8%
[CH-]=C([CH2-])C.[Ni][Br].c1ccc([PH+](c2ccccc2)c2ccccc2)cc1 | 35.5% | 2.9% | 26.6% | -8.85% | -4.6% | -1.75%
Cc1cc(CCl)c(O)c(CCl)c1 | -22.1% | 0.5% | -4.7% | -49.7% | -18.9% | 22.5%
CNC(=O)CCl | 5.65% | 3.4% | -0.45% | -7.15% | -0.75% | 6.4%
CC(=O)C1CCC2C3CC=C4CC(OOS(=O)c5ccc(C)cc5)CCC4(C)C3CCC12C (centres undefined) | 43.2% | 20.1% | 46.2% | -31.4% | 22.4% | 24.1%
C[N+]12C(=O)CC3OCC=C4C[N+]5(C)CCC6(c7ccccc71)C2C3C4CC65O (centres undefined) | -13.8% | -34.5% | -22% | 11.2% | -17.6% | -14.8%
CC[N+](CC)(CC)CC.N#CC(C#N)=C([SH2+])[SH2+].N#CC(C#N)=C([SH2+])[SH2+].[Co+2] | 95.3% (active) | 95.8% (active) | 56% | 94.5% (active) | 98.9% (active) | 98.7% (active)
c1cc2c(cc1[C@@H]1OC[C@@H]3[C@H]1CO[C@H]3c1ccc3c(c1)OCO3)OCO2 | 14.1% | 12.8% | 47.2% | 12.2% | 65.5% | 6.15%
NC(=O)Nc1cc(NC(N)=O)cc(N(CCCl)CCCl)c1 | -7% | -19.7% | -20.1% | -7.15% | -15.7% | -24.1%
CCOC(=O)C[S][Sn]([Cl])([Cl])[S]CC(=O)OCC | 0.6% | -1.15% | -3.65% | -32% | -5.2% | -18.1%
COc1ccc(/C=C(/C)[N+](=O)[O-])cc1OC | 99.3% (active) | 99.7% (active) | 99.3% (active) | 97.2% (active) | 99.7% (active) | 99.5% (active)
COc1ccccc1CCN | -23.6% | -5.9% | -14.1% | -14.3% | -21.2% | -29.3%
Nc1ccc(N)cc1 | 10.9% | 25.8% | -23.7% | -7.4% | -5.9% | -1%
O=P1(c2ccccc2)CCCCN1 (centres undefined) | 12.2% | -16.1% | -5.1% | -20.9% | 3.55% | 1.8%
